From PubChem BioAssay (Tox21) come the findings set out here.

A short description of assay [1]: qHTS assay to identify small molecule antagonists of the retinoid acid receptor (RAR) signaling pathway - cell viability counter screen (AID 1159551). Further: nearly all actives have a fitted effect of over 35% in size. Further: potency means the concentration at half of the fitted maximal effect. An outline of the steps: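 ATP-based viability, C3RL4 cells, 6 h at 37 C with 1 uM final retinol co-added after compound; luminescence read 30 min post CellTiter-Glo, RT.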
The nature of assay [2]: qHTS assay to identify small molecule antagonists of the retinoic acid receptor (RAR) signaling pathway (AID 1159552; further: nearly all actives have a fitted effect of over 50% in size; further: potency means the concentration at half of the fitted maximal effect). Put shortly:
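Retinol at 1 uM final stimulated RARE-luciferase expression in C3RL4 cells exposed to test compounds for 6 hr at 37 C. Reduced luminescence, read 30 min after detection reagent, indicated pathway antagonism.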
A general note: In qHTS, concentration-response curves come from the screen itself.

The nature of assay [3]: qHTS assay to identify small molecule agonists of the retinoic acid receptor (RAR) signaling pathway (AID 1159553). Further: potency means the concentration at half of the fitted maximal effect. An outline of the steps:
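Quantitative high-throughput format: the Tox21 10K library was tested on C3RL4 RARE-luciferase cells for 6 hr at 37 C and 5% CO2, with luminescence measured after a 30 min room-temperature reagent step.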

Assay [4] in a line: qHTS assay to identify small molecule antagonists of the estrogen related receptor (ERR) signaling pathway from Tox21 library - cell viability counter screen (AID 1224834). Further: nearly all actives have a fitted effect of over 30% in size. Further: potency means the concentration at half of the fitted maximal effect. An outline of the steps:
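Compounds in DMSO were pinned onto ERR cells that had been incubated for 6 h, and the plates were held at 37 C for 17.5 h. CellTiter-Fluor reagent was then added and fluorescence was measured after 30 min.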

The target in assay [5] is Luciferin 4-monooxygenase (Photinus pyralis) (UniProt P08659). As to the kind of experiment: qHTS assay to identify small molecule inhibitors of firefly luciferase (AID 1224835). Further: nearly all actives have a fitted effect of over 25% in size. Further: potency means the concentration at half of the fitted maximal effect. An outline of the steps:
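Biochemical qHTS: compounds run as interplate titrations against purified firefly enzyme, with D-luciferin and ATP each at its KM concentration. Light output recorded by CCD imaging.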

Assay [6] is described as follows: qHTS assay to identify small molecule agonists of the constitutive androstane receptor (CAR) signaling pathway - cell viability counter screen (AID 1224836). Further: series mostly up to about 92 µM; nearly all actives have a fitted effect of over 45% in size. An outline of the steps: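 Cells were seeded and incubated 4 hrs. Compounds were added across 15 concentrations together with PK11195 at 0.75 uM final. Plates were incubated 23 hrs at 37 C. CellTiter-Fluor was added and fluorescence measured.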

Assay [7] in a line: qHTS assay to identify small molecule antagonists of the constitutive androstane receptor (CAR) signaling pathway - cell viability counter screen (AID 1224837). Further: series mostly up to about 92 µM; nearly all actives have a fitted effect of over 45% in size. Put shortly: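 Cells are seeded, rested 4 hr at 37 C/5% CO2, dosed with compound (15-point series) and 50 nM CITCO, incubated a further 23 hr, and then CellTiter-Fluor reagent is added before fluorescence is read. The line is HepG2 with stable hCAR and CYP2B6-2.2kb.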

In assay [8] the target is Nuclear receptor subfamily 1 group I member 3 (Homo sapiens) (UniProt Q14994). Description: qHTS assay to identify small molecule antagonists of the constitutive androstane receptor (CAR) signaling pathway (AID 1224838).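 Further: HepG2 cells stably expressing hCAR with CYP2B6 luciferase reporter stimulated by CITCO; nearly all actives have a fitted effect of over 40% in size.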 Put shortly: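 Luminescence from a CYP2B6-2.2kb promoter reporter in hCAR-expressing HepG2 cells reflects CAR signaling. Cells received compounds at 15 concentrations and 50 nM CITCO (final), then incubated 24 h at 37 C/5% CO2.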
Chain of Nuclear receptor subfamily 1 group I member 3 (Homo sapiens) (Q14994 whole entry, looked up): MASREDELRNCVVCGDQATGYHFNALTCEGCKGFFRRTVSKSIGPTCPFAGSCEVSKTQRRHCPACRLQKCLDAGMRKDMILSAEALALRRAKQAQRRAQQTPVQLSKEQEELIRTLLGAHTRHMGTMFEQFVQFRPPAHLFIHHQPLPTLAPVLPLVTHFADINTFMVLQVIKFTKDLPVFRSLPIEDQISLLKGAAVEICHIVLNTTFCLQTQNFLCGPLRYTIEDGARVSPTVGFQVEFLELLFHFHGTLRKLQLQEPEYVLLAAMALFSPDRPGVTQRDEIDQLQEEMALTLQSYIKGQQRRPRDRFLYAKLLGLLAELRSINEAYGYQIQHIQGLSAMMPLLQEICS

The nature of assay [9]: qHTS assay to identify small molecule antagonists of the estrogen related receptor signaling pathway with the pleiotropic PPARgamma coactivator (PGC) from Tox21 10K library - cell viability counter screen (AID 1224840; active means well fitted cell-killing curve with a large enough effect in the repeat runs, not every such curve was filed as active; further: nearly all actives have a fitted effect of over 40% in size; further: potency means the concentration at half of the fitted maximal effect). Put shortly: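 Cell viability is measured by CellTiter-Fluor fluorescence in PGC/ERR cells that receive compounds after a 6-hour attachment period and are then incubated 17.5 hours at 37 C.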

Assay [10] can be described thus: qHTS assay to identify small molecule antagonists of the estrogen related receptor signaling pathway with the pleiotropic PPARgamma coactivator (PGC) from Tox21 10K library (AID 1224841; call rule not given here; further: actives are mostly falling curves and most rising ones were filed inactive; nearly all actives have a fitted effect of over 50% in size; further: potency means the concentration at half of the fitted maximal effect). Put shortly:
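Cells stably carrying the PGC/ERR reporter, seeded at 2,000 per well, received pin-transferred compounds 6 h post-plating. Exposure lasted 18 h at 37 C. Signal: One-Glo luminescence.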

Assay [11] is described as follows: qHTS assay to identify small molecule agonists of the estrogen related receptor signaling pathway with the pleiotropic PPARgamma coactivator (PGC) from Tox21 10K library (AID 1224842). Further: nearly all actives have a fitted effect of over 15% in size. An outline of the steps:
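PGC/ERR reporter cell line, 2,000 cells per well, incubated 6 h at 37 C before 23 nL compound in DMSO was added. After 18 h at 37 C, One-Glo luminescence read following 30 min at room temperature.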

Assay [12] concerns the target Thyrotropin receptor (Homo sapiens) (UniProt P16473). Description: qHTS assay to identify small molecule agonists of the thyroid stimulating hormone receptor (TSHR) signaling pathway (AID 1224843; calls by dose curve; further: nearly all actives have a fitted effect of over 45% in size). An outline of the steps: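 HEK293/TSHR, 800 cells/well; cpd 30 min RT; add cAMP-d2 + anti-cAMP-cryptate, 1 h RT; fluorescence read on plate reader. 15-pt titration, n=3.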

Assay [13] in a line: qHTS assay to identify small molecule agonists of the hypoxia (HIF-1) signaling pathway - cell viability counter screen (AID 1224844; calls by dose curve; further: nearly all actives have a fitted effect of over 50% in size; further: potency means the concentration at half of the fitted maximal effect). Put shortly:
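Viability counter screen: HRE-bla ME-180 cells plated 5 hrs before compound addition, treated 17 hrs at 37C and 5% CO2, then CellTiter-Glo added after the FRET reporter read; luminescence after 30 min.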

The target in assay [14] is Nuclear receptor subfamily 1 group I member 3 (Homo sapiens) (UniProt Q14994). As to the kind of experiment: qHTS assay to identify small molecule agonists of the constitutive androstane receptor (CAR) signaling pathway (AID 1224839). Further: nearly all actives have a fitted effect of over 15% in size. Further: potency means the concentration at half of the fitted maximal effect. Put shortly: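 Cells were plated and incubated 4 hrs, then dosed with compounds at 15 concentrations. PK11195 was added to 0.75 uM final. After 24 hrs at 37 C, luciferase luminescence was measured.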

A short description of assay [15]: qHTS assay to identify small molecule antagonists of the estrogen related receptor (ERR) signaling pathway - cell viability counter screen (AID 1224818).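 Further: series mostly up to about 46 µM; viability measured after 17.5 h of compound exposure.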 Put shortly:
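Quantitative high-throughput viability counter screen in ERR cells. Compounds (DMSO) incubated 17.5 h at 37 C; read-out was CellTiter-Fluor fluorescence.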

A short description of assay [16]: qHTS assay to identify small molecule antagonists of the estrogen related receptor (ERR) signaling pathway (AID 1224819; further: nearly all actives have a fitted effect of over 50% in size; further: potency means the concentration at half of the fitted maximal effect). An outline of the steps:
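ERR reporter cell line (NTP) plated at 2,000 cells/well, settled 6 h at 37C/5% CO2, then exposed to LOPAC compounds for 18 h at 37C. One-Glo luciferase luminescence read after 30 min at room temperature.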

Assay [17] in a line: qHTS assay to identify small molecule agonists of the estrogen related receptor (ERR) signaling pathway (AID 1224820). Put shortly: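 Following a 6 h settling period, 2,000 ERR cells per well receive DMSO-dissolved compounds by pin tool and incubate 18 h at 37 C; agonist activity is scored from One-Glo luminescence read 30 min post-addition.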
In assay [18] the test system is estrogen-related receptor alpha (ERRalpha) with PGC-1alpha coactivator, human. As to the kind of experiment: qHTS assay to identify small molecule antagonists of the estrogen related receptor signaling pathway with the pleiotropic PPARgamma coactivator (PGC) (AID 1224821; calls by dose curve; further: nearly all actives have a fitted effect of over 50% in size; further: potency means the concentration at half of the fitted maximal effect). An outline of the steps: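 Screening used NTP's PGC/ERR cells, dosed via pin tool with compound in DMSO alongside positive and negative controls. After 18 h at 37 C, One-Glo reagent sat 30 min at room temperature before luminescence detection.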

Assay [19] in a line: qHTS assay to identify small molecule agonists of the estrogen related receptor signaling pathway with the pleiotropic PPARgamma coactivator (PGC) (AID 1224823). An outline of the steps: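 In this quantitative high-throughput screen, an 18 h, 37 C treatment of PGC/ERR cells with compounds in DMSO preceded a One-Glo luminescence read taken after 30 min at room temperature.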

The nature of assay [20]: qHTS assay to identify small molecule antagonists of the estrogen related receptor signaling pathway with the pleiotropic PPARgamma coactivator (PGC) cell viability counter screen (AID 1224822; further: series mostly up to about 46 µM). An outline of the steps:
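Cytotoxicity in the PGC/ERR cell line is assessed with CellTiter-Fluor, read as fluorescence intensity 30 min after reagent addition, following 17.5 h compound treatment at 37 C.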

Several values for one entry are separate records, joined by “and”; a condition that tells them apart may be missing. Equal entries are not always repeated. Results filed as inconclusive are left out. Some structures have more than one record in an assay (separate samples or runs), and their calls can disagree. Activity calls are given as the source filed them. Unless noted, the call rests on the fitted dose curve; in most records, active means well fitted curve in the direction sought with a large enough effect in the repeat runs; inconclusive means weak or mixed curves; inactive means no such curve, though single readings can be large; an effect the other way counts as inactive or inconclusive.

Chain of Thyrotropin receptor (Homo sapiens) (P16473 whole entry, looked up): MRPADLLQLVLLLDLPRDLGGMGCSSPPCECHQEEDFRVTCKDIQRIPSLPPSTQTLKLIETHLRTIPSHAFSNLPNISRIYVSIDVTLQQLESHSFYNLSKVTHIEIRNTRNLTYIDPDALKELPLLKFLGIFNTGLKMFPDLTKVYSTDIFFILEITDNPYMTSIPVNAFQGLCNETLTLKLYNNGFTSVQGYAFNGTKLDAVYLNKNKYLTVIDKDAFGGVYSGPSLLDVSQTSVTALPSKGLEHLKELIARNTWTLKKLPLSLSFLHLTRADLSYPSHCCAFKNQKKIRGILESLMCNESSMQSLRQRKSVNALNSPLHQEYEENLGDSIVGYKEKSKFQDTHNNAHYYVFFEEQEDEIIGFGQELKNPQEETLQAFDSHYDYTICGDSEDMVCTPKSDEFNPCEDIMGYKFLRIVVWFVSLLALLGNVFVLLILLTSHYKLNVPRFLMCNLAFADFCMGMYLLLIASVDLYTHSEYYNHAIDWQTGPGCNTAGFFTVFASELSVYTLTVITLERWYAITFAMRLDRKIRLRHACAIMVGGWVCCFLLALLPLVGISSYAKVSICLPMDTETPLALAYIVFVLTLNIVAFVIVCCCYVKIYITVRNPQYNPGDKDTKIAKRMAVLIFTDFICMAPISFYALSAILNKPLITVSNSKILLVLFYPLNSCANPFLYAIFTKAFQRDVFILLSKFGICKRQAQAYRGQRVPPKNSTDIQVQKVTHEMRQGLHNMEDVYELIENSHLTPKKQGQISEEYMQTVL
Chain of Luciferin 4-monooxygenase (Photinus pyralis) (P08659 whole entry, looked up): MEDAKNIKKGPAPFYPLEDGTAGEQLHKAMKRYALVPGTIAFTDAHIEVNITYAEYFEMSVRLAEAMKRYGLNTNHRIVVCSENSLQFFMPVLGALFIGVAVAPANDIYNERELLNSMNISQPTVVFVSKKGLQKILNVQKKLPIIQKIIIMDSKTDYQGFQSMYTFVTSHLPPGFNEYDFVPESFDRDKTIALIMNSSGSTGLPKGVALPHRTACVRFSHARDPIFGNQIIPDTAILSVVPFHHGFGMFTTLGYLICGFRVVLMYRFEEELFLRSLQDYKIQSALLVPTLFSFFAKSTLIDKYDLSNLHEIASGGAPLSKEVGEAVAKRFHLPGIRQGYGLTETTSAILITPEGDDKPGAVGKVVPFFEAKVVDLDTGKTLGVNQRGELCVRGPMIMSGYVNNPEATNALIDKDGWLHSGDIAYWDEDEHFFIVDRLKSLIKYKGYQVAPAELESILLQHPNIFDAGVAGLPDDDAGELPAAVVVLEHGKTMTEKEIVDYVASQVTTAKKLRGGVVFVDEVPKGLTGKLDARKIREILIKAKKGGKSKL

For the compound `COC(=O)C1=C(C)NC(C)=C(C(=O)OCC(C)C)C1c1ccccc1[N+](=O)[O-]` (centres undefined), the Potency result in [1], in [3], in [5], in assay [6], in [7] and in assay [8] was “inactive” throughout. Further, the Potency entry in assay [11] and in assay [12] was “inactive” in each case. Moreover, the Potency in [2] is 48.6 µM (active); in assay [4] it was 21.7 µM (active) and 29.8 µM (active); in [9], 27.3 µM (active) and inactive; in assay [10], 13.7 µM (active) and 21.1 µM (active); in assay [13], 49 µM (active).
For `CCC1OCC(COc2ccc(Oc3ccccc3)cc2)O1` (centres undefined), the Potency result in assay [1], in assay [2], in [4], in [6], in [7] and in [9] was “inactive” each time. The Potency result in assay [10] and in [13] was “inactive” each time. In addition, the figures for the Potency in assay [3], in assay [5] and in [14] were 3.44 µM (active), 17.8 µM (active) and 21.7 µM (active), respectively.
Turning to `Clc1ccccc1C(c1ccccc1)(c1ccccc1)n1ccnc1`, the Potency in assay [1] is 68.6 µM (active) and inactive; in [2], 19.3 µM (active); in assay [16] it was 12.8 µM (active); in assay [18] it was 20.3 µM (active); in [4] it was 27.3 µM (active) and 11.9 µM (active); in assay [9], 17.2 µM (active). Further, the Potency is 5.45 µM (active) and 9.44 µM (active) in assay [10]; 21.9 µM (active) in assay [13]. Further, the Potency result in [3], in assay [15], in [5], in assay [11] and in [12] was “inactive” each time. Moreover, the outcome in assay [17] and in assay [19] was inactive.
With `OCCN(CCO)c1nc(N2CCCCC2)c2nc(N(CCO)CCO)nc(N3CCCCC3)c2n1`, the Potency entry in [1], in assay [2], in assay [3], in [5], in assay [8] and in [14] was “inactive” in each case. Also, in assay [11], the Potency entry is “inactive”. Further, the Potency in assay [16] is 11.9 µM (active). Further, the call in assay [17] and in assay [19] was inactive.
As for `O=c1[nH]cnc2nc[nH]c12`, the Potency result in assay [1], in assay [2], in assay [3], in assay [4], in [5] and in assay [6] was “inactive” throughout. In addition, the Potency entry in [7], in [14], in assay [9], in assay [10], in assay [11] and in [12] was “inactive” throughout. Also, the Potency entry in assay [13] is “inactive”.
Take `O=C(c1ccc(F)cc1)C1CCN(CCn2c(=O)[nH]c3ccccc3c2=O)CC1`: the Potency result in assay [1], in assay [2], in assay [3], in [15], in assay [16] and in assay [18] was “inactive” each time. In addition, the Potency result in assay [20], in assay [5], in [6], in assay [7], in assay [8] and in assay [14] was “inactive” throughout. Moreover, the Potency result in assay [9] and in [12] was “inactive” in each case. The compound was called inactive in assay [17] and in assay [19].
In the case of `CN(C)c1ccc(C2(c3ccc(N(C)C)cc3)OC(=O)c3cc(N(C)C)ccc32)cc1`, the Potency entry in assay [1], in assay [2], in assay [3], in assay [4], in assay [5] and in assay [6] was “inactive” in each case. For the same compound, the Potency result in [7], in assay [8], in [14], in assay [9], in assay [10] and in assay [11] was “inactive” each time. For the same compound, the Potency entry in [12] and in [13] was “inactive” each time.
For `O=C(O)c1c(Cl)cccc1Cl`, the Potency result in assay [1], in assay [2], in assay [3], in assay [4], in assay [5] and in assay [6] was “inactive” throughout. The Potency result in assay [7], in assay [8], in assay [14], in assay [9], in [12] and in assay [13] was “inactive” each time.
